In the library only some 1.2% were active in any assay of this set; here they are far more common.
HttQ103 aggreg: inhibitors of mutant huntingtin aggregate formation in PC12 cells | PC12 HttQ103-GFP aggregates, Acumen cytometry, 40 h | Potency, µM (series often up to 46.1 µM), most hits filed as inhibitors | hit rate 1.1% among 220,000 | AID 1688; also: nearly all actives have a fitted effect of over 60% in size
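Steps: seed 1500 PC12 HTTQ103-GFP cells/well; add tebufenozide, 100 nM final; add compound titration; add ATPLite reagent; quantify GFP aggregates by laser scanning cytometry.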
ERK EGF inh: inhibitors of EGF-stimulated ERK signaling pathway | Potency, µM (titrated, usually from 11.5 µM), hits mostly inhibitors | HEK293-V1b, EGF-stimulated phospho-ERK AlphaScreen | hit rate 0.41% among 130,000; also: nearly all actives have a fitted effect of over 55% in size
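After overnight plating in 1% FBS, HEK293-V1b cells received test compound for half an hour, then a 5 min pulse of EGF (25 nM); ERK phosphorylation in lysates was read by bead-based AlphaScreen.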
GLA inh pH 4.5: inhibitors of human alpha-galactosidase A at pH 4.5. P06280. purified enzyme, 4-MU-alpha-Gal fluorescence, pH 4.5. activity change, negative = inhibition, % at 105 µM. 230,000 tested, under 10 active
Target sequence (P06280 whole entry, looked up): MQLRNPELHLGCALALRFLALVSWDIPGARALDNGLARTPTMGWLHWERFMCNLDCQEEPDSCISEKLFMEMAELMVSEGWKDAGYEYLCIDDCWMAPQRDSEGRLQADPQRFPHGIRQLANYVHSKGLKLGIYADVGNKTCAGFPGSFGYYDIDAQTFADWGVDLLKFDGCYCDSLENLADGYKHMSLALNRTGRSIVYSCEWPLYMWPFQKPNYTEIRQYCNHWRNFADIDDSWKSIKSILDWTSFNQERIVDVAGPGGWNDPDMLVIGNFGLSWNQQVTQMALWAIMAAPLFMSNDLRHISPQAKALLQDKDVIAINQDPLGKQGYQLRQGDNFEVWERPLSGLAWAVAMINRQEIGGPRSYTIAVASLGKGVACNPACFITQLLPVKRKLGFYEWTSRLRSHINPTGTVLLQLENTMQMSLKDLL
aGal spleen mod: inhibitors or activators of human alpha-galactosidase in spleen homogenate | human spleen homogenate, 4MU-alpha-Gal fluorescence, 40 min | Potency, µM (titrated, usually from 80 µM), hits mostly inhibitors | P06280 | hit rate 0.008% among 240,000
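Human spleen homogenate (1 ug) was the enzyme source, with 4-methylumbelliferyl-alpha-D-galactopyranoside (1 mM final) in pH 5.0 citrate buffer with 0.01% Tween-20. Compounds were titrated; after 40 min at 37C, NaOH/glycine stop, 4-MU fluorescence read; AC50 from Hill fits.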
HTT cytoprotect: protects HTT-Q103 PC12 cells, measured by ATP; PC12 HTT-Q103 induced, cytoprotection, ATP luminescence, 40 h; hit rate 0.14% among 230,000; Potency, µM (titrated, usually from 56.4 µM), hits mostly activators; AID 1471; also: nearly all actives have a fitted effect of over 45% in size
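PC12 cells with ecdysone-inducible HTT exon 1 Q103-GFP, induced with 100 nM tebufenozide and co-treated with library compounds in a dose series (1536-well, 1500 cells/well). Cytoprotection read as ATP content by ATPlite luminescence.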
Numbers stand for hits; n = inactive; u = inconclusive; x = no result shown; ! = not active in a repeat; [ ] = another dose, or the depositor's remark. Calls follow the shape of the dose curve; as a rule, active = well fitted curve in the direction sought with a large enough effect; inconclusive = small, poorly fitted or top-dose-only effect, or another doubt; inactive = no such curve, though single readings can be large; an effect the other way counts as inactive or inconclusive.

SMILES | HttQ103 aggreg | ERK EGF inh | GLA inh pH 4.5 | aGal spleen mod | HTT cytoprotect
Cc1ccc(Nc2nc(NCc3ccco3)c3ccccc3n2)cc1 | 11.2µM | u | n | n | n
Cn1nnnc1SCCNCc1ccccc1OCc1ccc(Cl)cc1 | n | n | n | n | n[10 µM]
Cc1ccc(NC2=CC(=O)C(=O)c3ccccc32)cc1 | 10µM | u | n | n | n[10 µM]
O=C(c1ccc(Cl)c(Cl)c1)N1CCC(O)(CN2CCOCC2)CC1 | n | n | n | n | n
Cc1ccc(Sc2ncnc3onc(C)c23)c(C)c1 | x | n | n | n | u
Cc1nn(-c2nnc(NCc3ccccc3)nn2)c(C)c1Br | u | 22.4µM | n | n | x
CCCCCC(O)/C=C/C=O (centres undefined) | x | n | n | n | n
O=S(=O)(c1ccccc1)N1CCC2(CCN(Cc3ccncc3)CC2)CC1 | x | n | x | n | n
O=C(Nc1ccc(Cl)cc1)Nc1nnc(-c2ccncc2)s1 | u | n | n | n | n[10 µM]
O=C(O)[C@@H]1[C@@H]2C[C@H]3c4[nH]c5ccccc5c4CCN3C[C@@H]2CC[C@@H]1O | n | n | n | n | u
COc1cccc(CNc2ncnc3cc(Cl)ccc23)c1 | n[9.22 µM] | u | n | n | n[1.9 µM]
Cn1cc(C(=O)c2ccc(Cl)cc2Cl)cc1C(=O)N/N=C(\N)COc1ccc(F)cc1 | 18µM | x | n | n | n
NC(=O)C1CCN(CC(=O)Nc2ccccn2)CC1 | 2.2µM | x | n | n | n
CC(/C=N\N1CCN(c2ccc(Cl)cc2)CC1)=C\c1ccccc1 | n | x | n | n | 3.2µM
CCCNC[C@H](O)COc1ccccc1C(=O)CCc1ccccc1 | x | n | n | n | u
O=C(c1cccc(S(=O)(=O)N2CCCC2)c1)c1cccc(S(=O)(=O)N2CCCC2)c1 | 11µM | x | n | n | n[10 µM]
Cc1cccc(C)c1 | x | x | x | n | n
Cc1ccc(NC2=C(Cl)C(=O)c3ccccc3C2=O)cc1 | 10µM | x | n | n | n[10 µM]
O=C(CNC(=O)c1ccc(Br)cc1)NCCc1nc2ccccc2[nH]1 | n | x | n | n | n
Cn1c(=N)c(S(=O)(=O)c2ccc(F)cc2)cc2c(=O)n3ccccc3nc21 | n | x | n | n | n[0.074 µM]
CCOC(=O)C(C(=O)c1ccccc1)[C@H](CCc1ccccc1)NC(=O)OC (some centres undefined) | x | n | n | n | n
CCOC(=O)C1CCN(Cc2nc(-c3ccc(OC)c(OC)c3)no2)CC1 | n | x | n | n | n
CS(=O)(=O)c1ccc2nc(NC(=O)CCC(=O)c3cccs3)sc2c1 | 0.79µM | x | n | n | n[10 µM]
COc1ccc(-c2cc(-n3c(C(F)(F)F)nc4ccccc43)n(CCC#N)n2)cc1 | 2.8µM | x | n | n | n
Clc1ccc(-c2csc(=Nc3cccnc3)n2CCCn2ccnc2)cc1Cl | 11.2µM | u | n | n | n[10 µM]
SMILES | HttQ103 aggreg | ERK EGF inh | GLA inh pH 4.5 | aGal spleen mod | HTT cytoprotect
COc1cc2c(C#N)c(N3CCN(c4ccccc4OC)CC3)nc(N)c2c(N)n1 | 11µM | x | n | n | n[10 µM]
CCNC1=C(Cl)C(=O)c2ccccc2C1=O | 13µM | n | x | n | n
C=CCc1cccc(CNc2nc3ccccc3n2C(C)C)c1O | 18µM | x | n | n | n
O=[N+]([O-])c1cccc(C(F)(F)F)c1 | x | x | x | n | n
Cc1ccc(CN2CCN(CC3CC4C=CC3C4)CC2)cc1 (centres undefined) | 3.2µM | x | n | n | n
COc1ccccc1NS(=O)(=O)c1cccc(NC(=O)Nc2ccccc2)c1 | n | u | n | n | n[10 µM]
COC(=O)c1ccc2nc(Nc3nc4c(F)cc(F)cc4s3)sc2c1 | 6.3µM | n | u | n | x
c1ccc(-c2nc(NCc3ccco3)c3ccccc3n2)nc1 | 17.8µM | x | n | n | n
O=S1(=O)C2CC3C=CC2(CN1Cc1cccc(F)c1)O3 (centres undefined) | x | x | x | n | x
N#Cc1c(NC(=O)C2CC(c3ccccc3Cl)=NO2)sc2c1CCC2 (centres undefined) | n | x | n | n | n
CC1C/C(=C\c2cccnc2)C(=O)/C(=C/c2cccnc2)C1 (centres undefined) | 3.5µM | u | n | n | n[10 µM]
CN(C)c1cccc2c1C(=O)c1ccccc1C2=O | n | 13µM | n | n | n[10 µM]
CCOC(=O)c1sc(NC(=O)c2ccncc2)c(C#N)c1C | 20µM | n | n | n | x
Cc1nn(Cc2cccc(C(=O)NC34CC5CC(CC(C5)C3)C4)c2)c(C)c1Br | 20µM | n | n | n | n[10 µM]
O=C([O-])[C@@H]1[O][Sb+]([O][Sb+]2[O][C@H]([C@H](O)CO)[C@H](O)[C@H](C(=O)[O-])[O]2)[O][C@H]([C@H](O)CO)[C@@H]1O | x | x | x | n | x
C=CCN1c2ccccc2[C@]23C[C@@H](C(=O)OC)N(S(=O)(=O)c4c(C)noc4C)C2=NC(C(=O)OC)=C(C(=O)OC)[C@H]13 | x | x | n | n[17.5 µM] | n[10 µM]
C=CCn1c(COc2ccccc2)nnc1SCC(=O)N/N=C/c1cc(Cl)ccc1O | 7.94µM | x | n | n | n
CCCNC(=O)c1ccc(CN2CCc3ccccc3C2)cc1 | n | n | n | n | n[10 µM]
CC1=C(CO)C(=O)OC([C@@H](C)C2CC[C@H]3C4C[C@H]5O[C@]56[C@@H](O)C=CC(=O)[C@]6(C)C4CC[C@]23C)C1 (some centres undefined) | u | n | n | n | 3.5µM
CCN(CC)Cc1c(O)ccc2c(=O)c(Oc3ccccc3OC)coc12 | n | x | n | n | n
COc1cc(/C=N/Nc2nc(-c3ccc(S(=O)(=O)N(C)C)cc3)cs2)ccc1O | u | 8.91µM | n | n | n[10 µM]

Screening data from PubChem BioAssay.
